# Assay results reported in the supplement of paper PMC10849652.
# Of roughly 8,800 targets only a part is listed; those with a hit were picked by preference. About 0.5% of all pairs of compound and target were hits.
# Compound: CC1=C(SC2=C1C(=N[C@H](C3=NN=C(N32)C)CC(=O)N)C4=CC=C(C=C4)Cl)C
# Experiment: log2 fold change, soluble protein after heating vs DMSO (PISA); higher = thermal stabilisation; K562 lysate, 10 uM; active = over 0.2 and 3.5 SD of the protein, either way, in both replicates (recomputed)
# How it was run: (§1)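 Pellets of K562 cells were dounce-homogenised in PBS pH 7.4 with 1 mM MgCl2, and the crude extract was held at 1 mg/mL protein for a 30 min treatment with 10 μM compound. Aliquots were heated for 3 min over 48°C-58°C and pooled before NP-40 was added to 0.5% at 4°C. The supernatant from 21,000xg for 90 min was quantified by TMTpro 16plex LC-MS/MS with channel sums equalised. Values are reported from duplicates as log-two fold change in thermal stability relative to solvent controls.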
# UniProt Q8NFF5, sequence (Q8NFF5 whole entry, looked up): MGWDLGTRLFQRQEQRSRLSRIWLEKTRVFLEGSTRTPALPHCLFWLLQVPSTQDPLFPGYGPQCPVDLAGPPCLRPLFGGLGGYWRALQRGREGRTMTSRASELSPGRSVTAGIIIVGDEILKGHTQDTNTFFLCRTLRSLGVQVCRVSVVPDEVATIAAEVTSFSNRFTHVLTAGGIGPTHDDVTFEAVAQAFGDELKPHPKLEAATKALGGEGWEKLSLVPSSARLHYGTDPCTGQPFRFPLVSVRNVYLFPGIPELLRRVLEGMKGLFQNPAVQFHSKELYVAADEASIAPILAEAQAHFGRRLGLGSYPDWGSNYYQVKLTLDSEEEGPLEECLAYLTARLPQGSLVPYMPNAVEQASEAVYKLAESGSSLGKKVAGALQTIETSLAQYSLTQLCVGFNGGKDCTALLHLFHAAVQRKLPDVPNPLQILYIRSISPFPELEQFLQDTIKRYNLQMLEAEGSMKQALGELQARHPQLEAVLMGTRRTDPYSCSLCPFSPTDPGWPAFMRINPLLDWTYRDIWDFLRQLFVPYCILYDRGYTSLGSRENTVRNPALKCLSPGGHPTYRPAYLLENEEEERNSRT
# UniProt Q9NZC3, sequence (Q9NZC3 whole entry, looked up): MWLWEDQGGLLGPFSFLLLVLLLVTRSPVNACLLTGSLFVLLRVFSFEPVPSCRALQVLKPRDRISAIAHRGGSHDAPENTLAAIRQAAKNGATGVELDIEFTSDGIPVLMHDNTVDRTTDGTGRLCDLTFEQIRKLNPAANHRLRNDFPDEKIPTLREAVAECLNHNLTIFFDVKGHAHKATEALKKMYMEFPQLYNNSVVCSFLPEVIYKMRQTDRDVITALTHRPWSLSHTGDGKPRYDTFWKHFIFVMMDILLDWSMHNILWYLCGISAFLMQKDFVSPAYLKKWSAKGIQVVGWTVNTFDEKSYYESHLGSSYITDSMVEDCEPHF
# UniProt P0C2W1, sequence (P0C2W1 whole entry, looked up): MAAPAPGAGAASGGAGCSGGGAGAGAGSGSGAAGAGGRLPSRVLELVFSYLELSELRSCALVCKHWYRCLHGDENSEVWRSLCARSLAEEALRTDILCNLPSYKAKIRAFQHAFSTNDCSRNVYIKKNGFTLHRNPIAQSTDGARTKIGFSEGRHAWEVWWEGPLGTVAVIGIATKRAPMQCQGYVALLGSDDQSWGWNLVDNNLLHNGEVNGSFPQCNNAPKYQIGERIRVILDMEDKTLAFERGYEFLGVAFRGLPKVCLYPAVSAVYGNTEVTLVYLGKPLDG
# UniProt P02774, sequence (P02774 whole entry, looked up): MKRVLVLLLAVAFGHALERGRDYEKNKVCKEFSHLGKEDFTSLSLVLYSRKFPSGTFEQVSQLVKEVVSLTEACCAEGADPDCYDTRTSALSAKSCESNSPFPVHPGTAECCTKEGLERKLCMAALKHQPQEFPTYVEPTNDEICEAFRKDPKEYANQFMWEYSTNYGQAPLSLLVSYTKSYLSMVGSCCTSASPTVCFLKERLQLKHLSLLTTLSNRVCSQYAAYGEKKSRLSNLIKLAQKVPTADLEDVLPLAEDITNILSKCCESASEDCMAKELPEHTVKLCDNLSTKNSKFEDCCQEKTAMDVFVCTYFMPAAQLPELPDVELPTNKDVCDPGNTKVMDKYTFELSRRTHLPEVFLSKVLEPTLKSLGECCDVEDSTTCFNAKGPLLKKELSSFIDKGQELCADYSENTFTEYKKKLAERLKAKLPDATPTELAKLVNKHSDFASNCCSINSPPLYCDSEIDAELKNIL
# UniProt Q14C86, sequence (Q14C86 whole entry, looked up): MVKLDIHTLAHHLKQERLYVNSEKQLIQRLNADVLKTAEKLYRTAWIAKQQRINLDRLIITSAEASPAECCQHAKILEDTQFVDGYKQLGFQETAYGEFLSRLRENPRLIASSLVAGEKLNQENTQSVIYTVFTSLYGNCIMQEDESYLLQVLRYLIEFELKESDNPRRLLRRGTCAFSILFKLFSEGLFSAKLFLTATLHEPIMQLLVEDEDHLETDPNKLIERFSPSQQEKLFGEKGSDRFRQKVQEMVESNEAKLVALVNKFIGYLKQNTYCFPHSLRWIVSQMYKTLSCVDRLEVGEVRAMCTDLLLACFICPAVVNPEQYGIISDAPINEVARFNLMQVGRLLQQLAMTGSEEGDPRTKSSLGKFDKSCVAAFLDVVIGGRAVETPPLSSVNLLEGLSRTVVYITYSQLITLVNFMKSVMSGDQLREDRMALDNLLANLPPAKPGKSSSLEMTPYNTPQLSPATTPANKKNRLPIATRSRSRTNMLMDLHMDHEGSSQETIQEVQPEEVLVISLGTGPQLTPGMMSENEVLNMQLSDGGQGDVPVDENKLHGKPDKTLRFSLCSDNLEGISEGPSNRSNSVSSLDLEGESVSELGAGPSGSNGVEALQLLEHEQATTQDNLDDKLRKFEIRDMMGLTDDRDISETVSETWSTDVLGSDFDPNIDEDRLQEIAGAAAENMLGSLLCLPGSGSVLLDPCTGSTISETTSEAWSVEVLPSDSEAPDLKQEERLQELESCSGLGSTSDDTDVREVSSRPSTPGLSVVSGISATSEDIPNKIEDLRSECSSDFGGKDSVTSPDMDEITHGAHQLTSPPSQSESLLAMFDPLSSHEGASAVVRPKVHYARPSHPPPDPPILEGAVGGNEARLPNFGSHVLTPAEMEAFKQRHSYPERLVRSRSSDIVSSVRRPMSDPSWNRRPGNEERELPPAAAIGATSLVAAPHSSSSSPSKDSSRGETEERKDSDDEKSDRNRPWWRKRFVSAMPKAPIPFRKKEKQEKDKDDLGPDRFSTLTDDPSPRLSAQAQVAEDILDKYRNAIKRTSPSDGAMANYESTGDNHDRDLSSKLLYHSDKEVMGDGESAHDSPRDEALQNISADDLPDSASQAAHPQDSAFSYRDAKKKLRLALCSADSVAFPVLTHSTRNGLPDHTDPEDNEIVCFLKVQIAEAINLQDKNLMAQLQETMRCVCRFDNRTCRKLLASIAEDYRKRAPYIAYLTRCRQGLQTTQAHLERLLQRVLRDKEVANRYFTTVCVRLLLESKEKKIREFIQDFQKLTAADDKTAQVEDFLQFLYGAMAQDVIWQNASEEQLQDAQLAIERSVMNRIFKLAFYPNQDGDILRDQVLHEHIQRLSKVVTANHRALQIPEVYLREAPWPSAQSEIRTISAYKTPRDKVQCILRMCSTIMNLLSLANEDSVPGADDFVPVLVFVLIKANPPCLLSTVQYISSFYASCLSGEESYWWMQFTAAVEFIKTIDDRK
# UniProt Q8TEQ6, sequence (Q8TEQ6 whole entry, looked up): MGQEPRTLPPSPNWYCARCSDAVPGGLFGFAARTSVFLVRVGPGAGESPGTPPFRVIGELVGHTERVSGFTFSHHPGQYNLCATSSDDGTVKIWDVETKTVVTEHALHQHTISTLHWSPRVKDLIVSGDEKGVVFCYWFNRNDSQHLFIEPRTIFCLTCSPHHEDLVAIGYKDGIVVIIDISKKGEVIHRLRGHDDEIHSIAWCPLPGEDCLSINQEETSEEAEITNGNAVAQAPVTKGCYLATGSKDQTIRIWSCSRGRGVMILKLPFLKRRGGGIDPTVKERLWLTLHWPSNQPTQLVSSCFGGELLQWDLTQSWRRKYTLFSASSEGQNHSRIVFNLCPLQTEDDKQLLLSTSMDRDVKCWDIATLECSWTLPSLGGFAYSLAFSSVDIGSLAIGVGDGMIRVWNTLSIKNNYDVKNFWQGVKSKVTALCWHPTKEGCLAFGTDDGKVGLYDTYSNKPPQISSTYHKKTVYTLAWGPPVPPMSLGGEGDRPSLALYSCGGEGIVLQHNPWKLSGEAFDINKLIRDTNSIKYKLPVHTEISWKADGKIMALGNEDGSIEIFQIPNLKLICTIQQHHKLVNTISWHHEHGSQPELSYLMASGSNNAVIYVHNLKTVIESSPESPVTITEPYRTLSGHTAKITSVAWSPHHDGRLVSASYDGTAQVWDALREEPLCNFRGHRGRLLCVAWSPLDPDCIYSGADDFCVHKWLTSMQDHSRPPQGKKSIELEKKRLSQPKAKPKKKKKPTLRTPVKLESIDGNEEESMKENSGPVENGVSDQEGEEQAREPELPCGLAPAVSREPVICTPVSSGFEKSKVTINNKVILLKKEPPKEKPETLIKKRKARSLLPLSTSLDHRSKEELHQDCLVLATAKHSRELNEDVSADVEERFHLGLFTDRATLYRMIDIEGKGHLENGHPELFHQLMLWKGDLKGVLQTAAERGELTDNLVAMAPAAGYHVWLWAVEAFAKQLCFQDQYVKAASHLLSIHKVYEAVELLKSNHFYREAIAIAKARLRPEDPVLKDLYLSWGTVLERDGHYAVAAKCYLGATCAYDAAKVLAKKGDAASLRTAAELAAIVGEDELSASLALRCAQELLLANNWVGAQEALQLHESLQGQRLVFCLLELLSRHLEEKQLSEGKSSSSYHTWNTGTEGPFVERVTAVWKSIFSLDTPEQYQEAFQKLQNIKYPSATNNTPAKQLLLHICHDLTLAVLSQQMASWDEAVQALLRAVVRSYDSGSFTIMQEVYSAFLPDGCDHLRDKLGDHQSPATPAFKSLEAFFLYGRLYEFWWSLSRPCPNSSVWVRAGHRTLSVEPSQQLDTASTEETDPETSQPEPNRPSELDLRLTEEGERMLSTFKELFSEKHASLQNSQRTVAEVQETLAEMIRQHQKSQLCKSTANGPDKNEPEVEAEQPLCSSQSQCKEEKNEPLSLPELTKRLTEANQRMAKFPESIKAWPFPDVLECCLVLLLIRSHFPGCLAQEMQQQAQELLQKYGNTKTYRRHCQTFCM
# UniProt P26378, sequence (P26378 whole entry, looked up): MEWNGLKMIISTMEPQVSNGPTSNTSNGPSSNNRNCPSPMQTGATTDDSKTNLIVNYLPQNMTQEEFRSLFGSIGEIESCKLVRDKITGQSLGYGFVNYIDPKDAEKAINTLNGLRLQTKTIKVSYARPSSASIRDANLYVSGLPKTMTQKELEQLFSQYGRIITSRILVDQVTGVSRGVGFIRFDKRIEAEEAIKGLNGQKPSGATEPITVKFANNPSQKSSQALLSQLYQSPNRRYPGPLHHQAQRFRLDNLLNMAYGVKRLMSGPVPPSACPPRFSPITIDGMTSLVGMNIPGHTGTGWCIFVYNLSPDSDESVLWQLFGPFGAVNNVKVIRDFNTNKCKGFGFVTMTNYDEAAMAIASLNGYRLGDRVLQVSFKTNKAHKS
row,Target,log2 fold change
1,ERG28 (UniProt Q9UKR5),-0.053 (inactive)
2,GAA (UniProt P10253),-0.077 (inactive)
3,EPS8L2 (UniProt Q9H6S3),-0.09 (inactive)
4,FECH isoform 2 (UniProt P22830),-0.101 (inactive)
5,FOXL2 (UniProt P58012),0.129 (inactive)
6,FIG4 (UniProt Q92562),-0.108 (inactive)
7,FXR1 (UniProt P51114),-0.016 (inactive)
8,DST isoform 3 (UniProt Q03001),-0.033 (inactive)
9,FAT2 (UniProt Q9NYQ8),0.092 (inactive)
10,FOXJ2 (UniProt Q9P0K8),0.06 (inactive)
11,EMC7 (UniProt Q9NPA0),0.02 (inactive)
12,FBXO45 (UniProt P0C2W1),-0.177 (inactive)
13,GEMIN5 (UniProt Q8TEQ6),0.025 (inactive)
14,GAPVD1 isoform 6 (UniProt Q14C86),0.002 (inactive)
15,GDE1 (UniProt Q9NZC3),-0.076 (inactive)
16,GBA2 (UniProt Q9HCG7),0.062 (inactive)
17,DYRK1A isoform 2 (UniProt Q13627),-0.028 (inactive)
18,EPN2 (UniProt I3L356),-0.062 (inactive)
19,GART (UniProt C9JZG2),0.086 (inactive)
20,FLAD1 (UniProt Q8NFF5),0.032 (inactive)
21,EHHADH (UniProt Q08426),-0.143 (inactive)
22,ESRRB isoform 1 (UniProt O95718),0.109 (inactive)

# Compound: CC1=C2C(=CC=C1)N=C(N(C2=O)C3=CC=CC=C3C)CN4C=NC5=C(N=CN=C54)N
# Experiment: as above
# How it was run: as §1
row,Target,log2 fold change
1,GAA (UniProt P10253),-0.157 (inactive)
2,FECH isoform 2 (UniProt P22830),-0.126 (inactive)
3,FAM76B (UniProt Q5HYJ3),0.066 (inactive)
4,FIG4 (UniProt Q92562),0.037 (inactive)
5,FXR1 (UniProt P51114),-0.009 (inactive)
6,FAT2 (UniProt Q9NYQ8),0.104 (inactive)
7,EMC7 (UniProt Q9NPA0),0.024 (inactive)
8,FBXO45 (UniProt P0C2W1),-0.004 (inactive)
9,GEMIN5 (UniProt Q8TEQ6),0.016 (inactive)
10,FTSJ1 isoform 2 (UniProt Q9UET6),-0.089 (inactive)
11,GAPVD1 isoform 6 (UniProt Q14C86),0.002 (inactive)
12,FAM204A (UniProt Q9H8W3),-0.102 (inactive)
13,GC isoform 3 (UniProt P02774),0.007 (inactive)
14,FAM111A (UniProt Q96PZ2),-0.008 (inactive)
15,FLAD1 (UniProt Q8NFF5),0.011 (inactive)
16,ELAVL4 (UniProt P26378),0.018 (inactive)

# Compound: Cc1sc2c(c1C)C(c1ccc(Cl)cc1)=N[C@@H](CC(=O)OC(C)(C)C)c1nnc(C)n1-2
# Experiment: as above
# How it was run: as §1
row,Target,log2 fold change
1,ERG28 (UniProt Q9UKR5),-0.08 (inactive)
2,FMNL2 isoform 3 (UniProt Q96PY5),0.089 (inactive)
3,EPS8L2 (UniProt Q9H6S3),0.008 (inactive)
4,FECH isoform 2 (UniProt P22830),-0.229 (inactive)
5,FAM76B (UniProt Q5HYJ3),0.038 (inactive)
6,FOXL2 (UniProt P58012),0.166 (inactive)
7,FIG4 (UniProt Q92562),0.039 (inactive)
8,FXR1 (UniProt P51114),0.04 (inactive)
9,EIF2AK3 (UniProt Q9NZJ5),0.025 (inactive)
10,FOXJ2 (UniProt Q9P0K8),0.015 (inactive)
11,EMC7 (UniProt Q9NPA0),0.005 (inactive)
12,GEMIN5 (UniProt Q8TEQ6),-0.002 (inactive)
13,GAPVD1 isoform 6 (UniProt Q14C86),-0.011 (inactive)
14,GDE1 (UniProt Q9NZC3),-0.067 (inactive)
15,GC isoform 3 (UniProt P02774),-0.138 (inactive)
16,FAM111A (UniProt Q96PZ2),-0.097 (inactive)
17,GBA2 (UniProt Q9HCG7),-0.094 (inactive)
18,EID1 (UniProt Q9Y6B2),0.024 (inactive)
19,FLAD1 (UniProt Q8NFF5),0.017 (inactive)
20,ELAVL4 (UniProt P26378),-0.079 (inactive)
21,EHHADH (UniProt Q08426),-0.086 (inactive)

# Compound: c1ccc([C@@H]2C[C@H]2NC2CCNCC2)cc1
# Experiment: as above
# How it was run: as §1
row,Target,log2 fold change
1,EVI5L isoform 2 (UniProt Q96CN4),0.036 (inactive)
2,ERG28 (UniProt Q9UKR5),0.277 (inactive)
3,GAA (UniProt P10253),-0.024 (inactive)
4,EPS8L2 (UniProt Q9H6S3),0.037 (inactive)
5,FECH isoform 2 (UniProt P22830),-0.092 (inactive)
6,FAM76B (UniProt Q5HYJ3),-0.099 (inactive)
7,FIG4 (UniProt Q92562),-0.037 (inactive)
8,EIF3I (UniProt Q5TFK1),0.059 (inactive)
9,FXR1 (UniProt P51114),0.027 (inactive)
10,EIF2AK3 (UniProt Q9NZJ5),0.041 (inactive)
11,DST isoform 3 (UniProt Q03001),0.586 (inactive)
12,GCA (UniProt P28676),-0.095 (inactive)
13,FAT2 (UniProt Q9NYQ8),-0.161 (inactive)
14,FOXJ2 (UniProt Q9P0K8),0.039 (inactive)
15,EMC7 (UniProt Q9NPA0),-0.141 (inactive)
16,FBXO45 (UniProt P0C2W1),0.053 (inactive)
17,GEMIN5 (UniProt Q8TEQ6),0.036 (inactive)

row,Target,log2 fold change
1,FTSJ1 isoform 2 (UniProt Q9UET6),-0.234 (inactive)
2,FNDC3A (UniProt Q9Y2H6),-0.136 (inactive)
3,GAPVD1 isoform 6 (UniProt Q14C86),0.063 (inactive)
4,EPB41 isoform 4 (UniProt P11171),0.106 (inactive)
5,FAM204A (UniProt Q9H8W3),-0.035 (inactive)
6,GDE1 (UniProt Q9NZC3),0.394 (inactive)
7,GC isoform 3 (UniProt P02774),0.107 (inactive)
8,GBA2 (UniProt Q9HCG7),-0.057 (inactive)
9,DYRK1A isoform 2 (UniProt Q13627),-0.339 (inactive)
10,EPN2 (UniProt I3L356),-0.235 (inactive)
11,FAT1 (UniProt Q14517),-0.092 (inactive)
12,EID1 (UniProt Q9Y6B2),-0.022 (inactive)
13,GART (UniProt C9JZG2),-0.366 (inactive)
14,FLAD1 (UniProt Q8NFF5),0.022 (inactive)
15,ELAVL4 (UniProt P26378),0.095 (inactive)
16,EHHADH (UniProt Q08426),0.031 (inactive)
17,ESRRB isoform 1 (UniProt O95718),0.321 (inactive)
